D3 ag = activates the human D3 dopamine receptor; AID 652048; 410,000 tested, 0.58% active; D3R DiscoveRx beta-arrestin cells, luminescence, 90 min; max activation, %; in the data active = max activation above about 30%
Target sequence (P35462 whole entry, looked up): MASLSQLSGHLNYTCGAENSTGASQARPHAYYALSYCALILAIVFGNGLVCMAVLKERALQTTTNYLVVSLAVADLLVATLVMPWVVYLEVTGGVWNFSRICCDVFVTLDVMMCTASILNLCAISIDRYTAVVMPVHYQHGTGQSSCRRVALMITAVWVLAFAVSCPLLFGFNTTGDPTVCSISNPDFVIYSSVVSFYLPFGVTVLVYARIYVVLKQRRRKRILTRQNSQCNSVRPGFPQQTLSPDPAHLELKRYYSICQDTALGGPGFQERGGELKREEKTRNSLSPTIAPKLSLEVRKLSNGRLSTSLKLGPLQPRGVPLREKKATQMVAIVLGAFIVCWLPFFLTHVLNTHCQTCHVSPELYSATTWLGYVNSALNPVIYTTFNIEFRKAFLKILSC
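Agonist mode: compounds and dopamine controls were applied to plated cells for 90 min at 37 degrees C after an overnight attachment at 1500 cells/well. Luminescent read-out followed 30 - 60 minutes at room temperature with DiscoveRx detection reagent.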
HepG2 viability = counter-screen for TGF-b inhibitors: cytotoxicity in HepG2 cells | HepG2 CAGA-GFP viability, ATP luminescence, 18 h | Potency, µM (doses to about 46.1 µM), hits mostly cytotoxic | 410,000 tested, 0.76% active
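CellTiter-Glo luminescence gave cytotoxicity after 18 hours at 37 degrees C. The cells were HepG2 CAGA-GFP in 1% FBS DMEM, stimulated with 500 pg/mL TGF-beta after compound addition. %Activity was normalised to no-cell wells (complete cell-killing) and DMSO (no toxicity), and curves were fitted and classified.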
D3 antag = antagonists of human D3 dopamine receptor. P35462. D3R cells, DiscoveRx beta-arrestin luminescence, antagonist mode; stronger effect = lower value. max response, negative = inhibition, %. 360,000 tested, 2.5% active. AID 652054; in the data active = max response below about -50%; inconclusive = no clear call, values can overlap the other calls
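Cells plated overnight at 1500 cells/well, then exposed to library compounds with dopamine controls for 90 minutes at 37 degrees C. DiscoveRx reagent added for 30–60 minutes at room temperature; luminescence read, quantitative HTS format.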
ATXN2 expr inh = ATXN2 expression inhibition; HEK-293 ATXN2-luciferase reporter, luminescence, 24 h; Potency, µM (top dose mostly 57 µM), hits mostly inhibitors; 360,000 tested, 0.72% active; also: nearly all actives have a fitted effect of over 55% in size
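qHTS (up to 57 uM final) was run with 24 h compound exposure of reporter cells at 37 °C. Each well was multiplexed: SteadyGlo luminescence measured ATXN2-luciferase expression after a fluorogenic Gly-Phe-AFC viability readout (25 uM final).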
TGFb inhibitor = TGF-b pathway inhibition. HepG2 CAGA-GFP TGF-b/SMAD3 reporter, GFP fluorescence, 18 h; TGF-beta stimulated, 500 pg/mL final. Potency, µM (series often up to 46.1 µM), actives largely listed as inhibitors. 410,000 tested, 1.2% active. AID 588855; also: nearly all actives have a fitted effect of over 65% in size
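Cell-based qHTS in HEPG2 carrying a CAGA-GFP Smad reporter; compounds added before 500 pg/mL final TGF-beta, 18 h incubation at 37 degrees C, GFP fluorescence quantified per cell by imaging cytometry.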
S2 tox = reduces viability in counter-screen for ATXN expression inhibitors. S2 cells (HEK-293 line with an ATXN2-luciferase reporter) viability, CellTiter-Fluor protease fluorescence, 24 h. Potency, µM (top dose mostly 56.7 µM), actives largely listed as cytotoxic. AID 651635. 400,000 tested, 0.49% active; also: nearly all actives have a fitted effect of over 40% in size
Of the large screens only hits and unclear results are named; the others gave an inactive call; ! = not confirmed by another sample. This is a sample that favours compounds with a hit; in the whole collection about 4.7% have one here. Unless noted, calls follow the shape of the dose curve; as a rule, active = well fitted curve in the direction sought with a large enough effect; inconclusive = small, poorly fitted or top-dose-only effect, or another doubt; inactive = no such curve, though single readings can be large; an effect the other way counts as inactive or inconclusive.

Clc1ccc(CCC(Cn2ccnc2)Sc2c(Cl)cccc2Cl)cc1 (stereo not given)	HepG2 viability 13µM, ATXN2 expr inh inconclusive, TGFb inhibitor inconclusive, S2 tox inconclusive
O=C1NC2C(=CC(O)C(O)C2O)c2cc3c(cc21)OCO3 (stereo not given)	ATXN2 expr inh 0.95µM, TGFb inhibitor inconclusive, S2 tox inconclusive
COc1ccc(C(c2nnnn2-c2c(C)cccc2C)N2CCC(n3c(=O)[nH]c4ccccc43)CC2)cc1 (stereo not given)	ATXN2 expr inh inconclusive, TGFb inhibitor inconclusive, S2 tox inconclusive
CCOc1ccc(C(=O)N2CCC(c3noc(-c4ccc(S(=O)(=O)N5CCCC5)cc4)n3)CC2)cc1	TGFb inhibitor inconclusive (no result: D3 antag, ATXN2 expr inh, S2 tox)
COc1ccc(C(=O)Nc2ccc(-c3cc(C(F)(F)F)nn3-c3ccccc3)cc2)cc1OC	D3 ag 59, ATXN2 expr inh inconclusive (no result: D3 antag)
Clc1ccc2c(c1)C(c1ccccc1Cl)=NCc1nnc(N3CCN(CCSc4ccccc4)CC3)n1-2	TGFb inhibitor inconclusive, S2 tox inconclusive
c1ccc2c(CCNCc3ccc4c(c3)OCO4)c[nH]c2c1	D3 antag -68
CCC1C2CC3C4N(C)c5ccccc5C45CC(C2C5O)N3[C@@H]1O (stereo not given in full)	D3 antag -70 (no result: ATXN2 expr inh)
COC(=O)C1=C(c2cccc(C#N)c2)C[C@@H]2CC[C@H]1N2C(=O)NCc1cc(C)oc1C(F)(F)F	D3 antag inconclusive
CNCC(=O)c1ccc(O)c(O)c1	D3 ag 61, S2 tox inconclusive (no result: HepG2 viability, D3 antag, TGFb inhibitor)
CC[C@H]1C2C[C@H]3[C@@H]4N(C)c5ccccc5C45C[C@H](C2[C@H]5O)N3[C@@H]1O (stereo not given in full)	D3 antag -55
Cc1ccsc1C(=O)C1CCCN(Cc2cnn(C(C)C)c2)C1 (stereo not given)	D3 antag -73 (no result: ATXN2 expr inh)
N[C@@H](Cc1ccc(N(CCCl)CCCl)cc1)C(=O)O	ATXN2 expr inh 5.4µM!, S2 tox inconclusive
O=C1CCCCC1	none
COc1ccc(-c2cnnn2-c2ccc(NC(=O)c3ccc(S(=O)(=O)N(C)C)cc3)cc2)cc1	none (no result: D3 antag, ATXN2 expr inh, S2 tox)
Cc1ccsc1C(=O)C1CCCN(Cc2cnc(N)nc2)C1 (stereo not given)	none
CCC(C(=O)Nc1ccccc1C(=O)OC)n1nc(C)c2c(C)n(-c3ccc(C)cc3)nc2c1=O (stereo not given)	TGFb inhibitor 11µM (no result: D3 antag, ATXN2 expr inh, S2 tox)
S=C(NCCc1ccccc1)N1Cc2cc(-c3ccccc3)ccc2-n2nncc2C1	TGFb inhibitor inconclusive, S2 tox inconclusive
Cc1ccccc1-n1c(O)c(/C=C2/C(c3ccccc3)=Nc3ccccc32)c(=O)[nH]c1=O	TGFb inhibitor 25µM
CN(C(=O)Oc1ccc([N+](=O)[O-])cc1)c1ccccc1	none
O=C(CN1CCCCC1)c1ccccc1Cl	D3 antag inconclusive, TGFb inhibitor inconclusive
COc1cc(CNCCc2c[nH]c3ccccc23)cc(OC)c1	D3 antag -68, ATXN2 expr inh inconclusive
CCN1C[C@]2(COC)[C@H](O)C[C@H](OC)[C@@]34[C@@H]5C[C@@]6(O)[C@H](OC(=O)c7ccccc7)[C@@H]5[C@@](OC(C)=O)([C@@H]([C@H](OC)[C@H]23)[C@@H]14)[C@@H](O)[C@@H]6OC	none (no result: HepG2 viability, D3 antag, ATXN2 expr inh, TGFb inhibitor, S2 tox)
CN1C2CCC1/C(=C/c1ccccn1)C(=O)/C2=C\c1ccccn1	HepG2 viability 10µM, D3 antag -70, ATXN2 expr inh inconclusive, TGFb inhibitor 2.8µM, S2 tox inconclusive
C#CCOCCOCCOCCNc1nc(N2CCN(C(=O)CCCCCCCCCCNC(=O)[C@H]([C@@H](C)CC)n3cc(CCCCN=C(N)N)nn3)CC2)nc(N2CCN(C(=O)CCCCCCCCCCNC(=O)[C@H](CO)n3cc(CCCCCN)nn3)CC2)n1	ATXN2 expr inh 28µM, TGFb inhibitor inconclusive, S2 tox 16µM
CCc1ccc(CN2CCCC(C(=O)c3sccc3C)C2)o1 (stereo not given)	D3 antag -52
COC(=O)c1cn(S(=O)(=O)c2ccccc2)c2ccccc12	S2 tox inconclusive
O=C(Cn1c(=O)oc2cc(S(=O)(=O)N3CCCC3)ccc21)NCc1ccc(Cl)cc1	none (no result: D3 antag)
CC(Cc1ccccc1)NCCn1cnc2c1c(=O)n(C)c(=O)n2C (stereo not given)	none (no result: HepG2 viability, D3 antag, TGFb inhibitor)
Clc1ccc2c(c1)C(c1ccccc1Cl)=NCc1nnc(N3CCN(CCOc4ccccc4)CC3)n1-2	D3 ag 54, TGFb inhibitor inconclusive, S2 tox inconclusive
